Assay outcomes (PubChem)
TDP43 rescue = qHTS of TDP-43 Inhibitors. 410,000 compounds, 1.8% hits. TDP-43 expressing yeast growth rescue, BacTiter-Glo, 24 h. Potency, µM (highest dose often 46.1 µM), usual class: activators; further: nearly all actives have a fitted effect of over 50% in size
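Growth rescue of TDP-43-toxic yeast measured as ATP luminescence (BacTiter-Glo). Cells grown to mid-log in raffinose, induced in galactose at OD600=0.02, exposed to compound 24 hr at 30 deg C.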
aSyn yeast inh = qHTS of alpha-syn Inhibitors; 370,000 compounds, 0.14% hits; Potency, µM (top dose mostly 46.1 µM), actives largely listed as activators; Yeast expressing alpha-synuclein, growth rescue, BacTiter-Glo, 24 h; further: nearly all actives have a fitted effect of over 65% in size
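Galactose-induced alpha-syn yeast (OD600=0.02, raffinose-pregrown) + pinned cpd, 24 hr, 30 deg C; growth by BacTiter-Glo luminescence. Growth restoration scores as activation.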
Mito fusion yeast = qHTS Assay for Small Molecule Inhibitors of Mitochondrial Division or Activators of Mitochondrial Fusion. S. cerevisiae fusion-defective mutant growth rescue, CellTiterGlo 48 h. Potency, µM (series often up to 46.1 µM), usual class: activators. 320,000 compounds, 0.23% hits. AID 485298, 2010; further: nearly all actives have a fitted effect of over 45% in size
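Compounds are tested for their ability to restore growth of mitochondrial fusion-defective yeast strains at non-permissive 37C in YPEG medium over 48 hours. Viability is quantified by luciferase luminescence.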
FUS yeast rescue = qHTS for Suppressors of FUS Proteinopathy: Primary screen using FUS-linked yeast assay. S. cerevisiae FUS-expressing, growth rescue, OD600, 24 h. Potency, µM (series often up to 76.6 µM), actives largely listed as activators. 390,000 compounds, 0.24% hits. AID 1347120, 2019; further: nearly all actives have a fitted effect of over 55% in size
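Yeast FUS proteinopathy model; galactose-induced FUS (2%), starting OD 0.005. Cpds in dilution series, 24hr, 30C, 99% humidity. Abs 600 nm growth. Pos ctrl CP55940 (top 92uM final); neg ctrl DMSO.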
Abeta yeast res = qHTS for compounds that reverse cellular toxicity of Amyloid beta (A-beta) peptide in yeast: Primary Screen | yeast expressing A-beta42, growth rescue, OD600, 48 h; response scale: 0% DMSO, 100% iron-clioquinol control | Potency, µM (doses to about 46.1 µM), most hits filed as activators | 410,000 compounds, 0.063% hits; further: nearly all actives have a fitted effect of over 55% in size
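Growth rescue measured by 600 nm absorbance after 48 h yeast culture at 30 C with compound. Values normalized between DMSO and an equimolar ferric chloride plus clioquinol control.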
Hits are given with their value; - = inactive; ? = inconclusive; . = not tested or not shown; ! = a repeat was not active. In the library only some 2.2% were active in any assay of this set; here they are far more common. The call rests on the fitted dose curve; in most records, active means well fitted curve in the direction sought with a large enough effect; inconclusive means small, poorly fitted or top-dose-only effect, or another doubt; inactive means no such curve, though single readings can be large; an effect the other way counts as inactive or inconclusive.

SMILES | TDP43 rescue | aSyn yeast inh | Mito fusion yeast | FUS yeast rescue | Abeta yeast res
CNC(=S)N1CCN(c2c(F)cc3c(=O)c(C(=O)O)cn(C4CC4)c3c2OC)CC1C (stereo not drawn) | - | - | - | - | -
Cc1ccccc1N1C(=O)CC(N2CCC(C(N)=O)CC2)C1=O (stereo not drawn) | 16µM | - | - | - | -
CC(/C=C/c1ccco1)=N/NC(=O)c1ccccc1Cl | - | - | - | ? | -
CN(Cc1nc(-c2ccc(Cl)cc2)no1)S(=O)(=O)c1ccccc1 | 35µM | . | . | - | -
Cc1cc2nc3c(nc2cc1C)C1(C(=O)O)CCC3(C)C1(C)C (stereo not drawn) | 20µM | - | - | - | -
CC(=O)/C(=N/Nc1cccc(Cl)c1)N1CCOCC1 | 18µM | - | - | - | -
O=Cc1ccc(OC(=O)/C=C/c2ccccc2)cc1 | 18µM | - | - | - | -
Cc1ccc(CNC(=O)COc2cc(O)c3c(c2)OC(C)(C)CC3=O)cc1 | 12.6µM | - | - | ? | -
Cc1ccc(C)c(N2CCN(C(=O)CN3CCSc4ccccc43)CC2)c1 | 25.1µM | ? | . | - | ?
Cc1nc(NCC(=O)c2c[nH]c3ccccc23)sc1C | . | - | . | . | .
O=C(O)c1cccc(-c2ccc(/C=c3/sc4nc5ccccc5n4c3=O)o2)c1 | - | - | 32µM | - | -
O=C(CCSCc1cccc(Cl)c1)NCCc1ccc(Cl)cc1 | 11.2µM! | - | - | - | -
COc1ccc(N2CCN(C(=O)c3ccc4c(c3)N(Cc3cc(C)ccc3C)C(=O)c3ccccc3S4=O)CC2)cc1 (stereo not drawn) | - | . | . | - | -
Cc1ccc(-n2cc(-c3ccccc3)c3c(NC4CCCC4)ncnc32)cc1 | 35.5µM | . | . | - | -
CCSc1ncc(Cl)c(C(=O)Nc2sc3c(c2C(=O)NCCOC)CCCC3)n1 | . | - | . | . | .
COc1cc(Br)ccc1C1C(C(=O)Nc2ccc(C)cc2C)=C(C)Nc2nnnn21 (stereo not drawn) | - | . | . | - | -
S=C(Nc1ccc(Cl)c(Cl)c1)NC1CCCCC1 | - | - | - | - | -
O=C(CSc1ccc(Cl)cc1)N1CCC(c2nc3ccccc3s2)CC1 | 25µM | ? | - | - | -
CCn1c(=O)c2cc(C(=O)NC3CCCCCC3)sc2c2ccccc21 | 16µM | . | . | - | -
CCC(=O)N1CCN(c2ccc(NC(=O)c3ccc4c(c3)OCCO4)cc2)CC1 | - | - | - | - | -
O=C(CSc1ncnc2ccccc12)NCC(=O)c1ccccc1 | 12.6µM | - | - | - | ?
COc1ccc(-n2nc(C(=O)NCC(=O)NCC3COc4ccccc4O3)c3ccccc3c2=O)cc1OC (stereo not drawn) | - | - | - | 18µM | -
COc1cc(F)c(S(=O)(=O)N2CCCN(S(=O)(=O)c3cccc(N)c3)CC2)c(F)c1 | . | . | . | - | .
CCC(C)NC(=O)Cn1c(=O)n(-c2cc(OC)cc(OC)c2)c(=O)c2ccccc21 (stereo not drawn) | - | . | . | - | -
CCCCCCC1CCC(C(=O)NC(C(=O)O)C(C)C)CC1 (stereo not drawn) | 20µM | . | . | - | -
SMILES | TDP43 rescue | aSyn yeast inh | Mito fusion yeast | FUS yeast rescue | Abeta yeast res
Cc1cccc(N2CCN(C(=O)c3nn(C)c4c3CSc3ccccc3-4)CC2C)c1 (stereo not drawn) | - | . | . | - | -
Cc1cccc(/C=N/NC(=O)c2cc3c(s2)-c2ccccc2CC3)c1 | ? | - | 11µM | - | -
COC(=O)c1c(NC(=O)C2C3C=CC(CC3)C2C(=O)O)sc(C)c1C (stereo not drawn) | - | - | - | . | -
O=c1oc2ccc(Br)cc2cc1-c1nc2ccccc2o1 | - | - | - | - | -
CN1CCSc2ccc(C(=O)NCc3cccc(Br)c3)cc21 | 15.8µM | - | - | - | -
O=C(N/N=C/C(Br)=C/c1ccccc1)NC1CCCCC1 | ? | - | - | - | -
Cc1ccc(C(=O)c2coc3ccc(O)c(Cl)c23)cc1 | 16µM | - | - | - | -
COc1ccc(OCCSc2nnc3sc4ccccc4n23)cc1 | 16µM | - | - | - | -
CCN(CC)C(=O)CSc1nnc(-c2cccs2)o1 | . | . | . | - | .
COc1ccc(CNC2CCC23CCC(C)CC3)cc1 (stereo not drawn) | . | . | . | - | .
CSc1ccccc1OCc1cc(C(=O)NCc2csc(C(C)C)n2)no1 | ? | - | - | - | -
Cc1ccc2nc(-c3ccccc3)c(Cc3cccc(Cl)c3)n2c1 | - | - | . | - | -
CCN1CCN(c2ccc(NC(=O)CCc3c(C)nc4c(-c5ccccc5)c(C)nn4c3C)cc2)CC1 | - | - | - | - | -
O=C(O)c1ccc2c(c1)C(=O)N([C@H](Cc1ccc(O)c(O)c1)C(=O)O)C2=O | . | . | - | . | .
O=C(C1CCC(Cn2c(=O)c3sccc3n(Cc3ccc(F)cc3)c2=O)CC1)N1CCOCC1 (stereo not drawn) | - | . | . | - | -
O=[N+]([O-])c1cccc(NC(=S)N2CCc3ccccc32)c1 | 12.6µM | - | - | - | ?
CCCN(C(=O)c1cc2c(=O)oc3ccccc3c2s1)c1ccccc1C | - | . | . | - | -
Cc1ccccc1NC(=O)C(C)SCc1ccccc1 (stereo not drawn) | - | - | - | - | -
CCOC(=O)c1ccc(Oc2nc(NC(C)(C)C)nc(N(C)C)n2)cc1 | 22µM | - | - | - | -
COc1ccc(Cl)c2sc(N3CCN(C(=O)c4ccco4)CC3)nc12 | 18µM | - | - | - | -
O=C(c1ccc(F)cc1F)N1CCN(c2ncccn2)CC1 | - | - | - | - | -
CCOc1ccc(Cl)cc1-c1cc(C(=O)NCc2ccccc2OC)[nH]n1 | 18µM | ? | . | ? | -
CCN(CC)C(=O)[C@H]1C[C@H](CC(=O)NCc2ccco2)C(=O)N2CCc3c([nH]c4ccc(Cl)cc34)[C@]12C | - | - | . | - | -
O=C(N/N=C/c1ccc(O)cc1)NC12CC3CC(CC(C3)C1)C2 | 11µM | - | - | - | -
COc1cccc(Cc2nc3ccccc3nc2SCC(=O)N2CCN(c3ccccc3)CC2)c1 | - | . | . | - | -
COc1ccc(C(=O)Nc2cccc(-c3cn4ccsc4n3)c2)c(OC)c1 | 5µM | . | . | ? | -
CCCN1C(=O)/C(=C/c2ccc(N3CCCC3)c(C)c2)NC1=S | 3.2µM | - | - | - | -
